# Shown are actives, neighbours in structure and some others; about 9.3% of the full set was active somewhere.
# FLuc modulator – qHTS profiling assay for firefly luciferase inhibitor/activator using purifed enzyme and Km concentrations of substrates (counterscreen for miR-21 project); Potency, µM (series often up to 57.5 µM), without a hit: at the top dose activity change, negative = inhibition, actives largely listed as inhibitors; purified FLuc, Km substrates, luminescence inhibition; Luciferin 4-monooxygenase (Photinus pyralis), P08659; 6.9% of 360,000 active;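 note: plate controls were vehicle for no effect and reference inhibitor for full effect; nearly all actives have a fitted effect of over 55% in size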
# Target sequence (P08659 whole entry, looked up): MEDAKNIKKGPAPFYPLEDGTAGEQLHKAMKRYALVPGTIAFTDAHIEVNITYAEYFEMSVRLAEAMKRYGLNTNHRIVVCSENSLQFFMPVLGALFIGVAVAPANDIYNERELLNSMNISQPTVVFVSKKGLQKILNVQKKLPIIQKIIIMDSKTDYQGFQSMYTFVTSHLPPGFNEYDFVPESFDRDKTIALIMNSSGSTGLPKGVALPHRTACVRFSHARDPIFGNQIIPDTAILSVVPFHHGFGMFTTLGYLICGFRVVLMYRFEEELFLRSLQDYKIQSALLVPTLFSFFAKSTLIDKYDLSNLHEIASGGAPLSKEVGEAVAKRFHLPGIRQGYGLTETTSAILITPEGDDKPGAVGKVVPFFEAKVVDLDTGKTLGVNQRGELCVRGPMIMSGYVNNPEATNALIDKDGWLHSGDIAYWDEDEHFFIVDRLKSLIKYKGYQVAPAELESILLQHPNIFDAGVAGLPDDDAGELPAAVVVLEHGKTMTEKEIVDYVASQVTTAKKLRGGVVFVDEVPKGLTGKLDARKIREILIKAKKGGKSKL
#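 Purified P. pyralis luciferase (10nM final) with 10uM D-luciferin and 10uM ATP (Km levels) in 50mM Tris acetate pH 7.5, 10mM Mg acetate, 0.01% Tween-20, 0.05% BSA; qHTS 6-point titration, ~60 µM downward; luminescence read.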
# NPC1 promoter act – qHTS Assay for NPC1 Promoter Activators. Huh7 NPC1 promoter luciferase reporter, 24 h. Potency, µM (titrated, usually from 9.22 µM), without a hit: top-dose activation, hits mostly activators. 2.4% of 320,000 active. AID 485313, 2010; note: % of control where 0% means no effect; nearly all actives have a fitted effect of over 60% in size
#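 NPC1 promoter–luciferase Huh7 cells; 24 h compound; luminescence.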
# Rab9 prom act – qHTS Assay for Rab9 Promoter Activators; Huh7 Rab9 promoter-luciferase reporter, luminescence, 24 h; Potency, µM (series often up to 9.22 µM), without a hit: at the top dose activation, negative = inhibition, most hits filed as activators; 2.8% of 320,000 active; AID 485297, 2010; note: % of control where 0% means no effect; nearly all actives have a fitted effect of over 60% in size
#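 Huh7 reporter line, Rab9 promoter upstream of luciferase. Compound exposure 24 h at 37 °C in reduced-serum medium with 10% FBS. Read-out: luminescence.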
# ELG1 repair inh – qHTS screen for small molecules that inhibit ELG1-dependent DNA repair in human embryonic kidney (HEK293T) cells expressing luciferase-tagged ELG1; HEK293T ELG1-luciferase reporter, luminescence, 16 h; DNA damage induced by 5-fluorouridine; Potency, µM (series often up to 46.1 µM), without a hit: at the top dose activity change, negative = inhibition, usual class: inhibitors; 2.3% of 330,000 active; note: % is set by controls: 0 for no effect and ±100 for the full control effect; nearly all actives have a fitted effect of over 55% in size
#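 Cells (2,000 per well) received 5-fluorouridine plus test compound or DMSO and were incubated 16 hr at 37 °C, 5% CO2. Luciferase activity was read by luminescence 30 min after ONE-Glo addition; signal suppression marked inhibition of damage-induced ELG1 function.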
# SMN2 splice enh – qHTS Assay for Enhancers of SMN2 Splice Variant Expression | HEK293 SMN2-luciferase splicing reporter, luminescence, 30-36 h | Potency, µM (series often up to 46.1 µM), for inactives: at the highest dose activity change, positive = activation, actives largely listed as activators | 2.8% of 210,000 active | AID 1458, 2008; note: % of control where 0% means no effect; nearly all actives have a fitted effect of over 55% in size
#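 HEK293 cells carry an SMN2 minigene-luciferase reporter in which exon 7 inclusion puts luciferase in frame. Cells were seeded at 2000 cells/well, attached for 10-12 hours, then exposed to compounds for 30-36 hours at 37C before ONE-Glo luminescence.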
# ELG1 genotox – qHTS screen for small molecules that induce genotoxicity in human embryonic kidney (HEK293T) cells expressing luciferase-tagged ELG1. 1.3% of 330,000 active. Potency, µM (series often up to 46 µM), for the others: at the highest dose activity change, positive = activation, actives largely listed as activators. HEK293T ELG1-luciferase reporter, luminescence, 16 h. AID 504466, 2011; note: % of control where 0% means no effect; nearly all actives have a fitted effect of over 60% in size
#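 Reporter readout depends on ELG1 protein level, which increases with genetic stress. After 16 hr compound exposure at 37 °C, luciferase activity was quantified using ONE-Glo.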
# Active calls of the source: *; ? = inconclusive; nt = no result shown; [ ] = dose if it differs, or a comment. Calls come from the whole dose curve; as a rule, active = well fitted curve in the direction sought with a large enough effect; inconclusive = small, poorly fitted or top-dose-only effect, or another doubt; inactive = no such curve, though single readings can be large; an effect the other way counts as inactive or inconclusive. Potency is the fitted concentration of half-maximal effect.
SMILES,FLuc modulator,NPC1 promoter act,Rab9 prom act,ELG1 repair inh,SMN2 splice enh,ELG1 genotox
CN(C)c1ccc(/C=C(\C#N)c2ccccn2)cc1,0.24µM*,0.45µM*,0.4µM*,?,nt,?
COc1cccc(NC(=O)CN(C)C(=O)c2ccc(-n3cncn3)c([N+](=O)[O-])c2)c1,2%,-2%,2%,1%,nt,-1%
O=C(Nc1ccc2c(c1)OCO2)c1ccc(CO)cc1,9.5µM*,3.2µM*,2.8µM*,?,nt,?
CCCC(=O)Nc1nc2ccc(OCC)cc2s1,11µM*,2.8µM*,2.2µM*,?,22µM*,?
COc1ccc(/C=N/NC(=O)c2cc3c(ccc4ccccc43)o2)cc1OC,11µM*,-3%,-3%,?,nt,-4%
O=C(N/N=C/c1cn(CCOc2ccccc2)c2ccccc12)c1ccncc1,?,1%,-14%,-12%,-23%,-3%
O=C(c1cccs1)N1CCN(C(=O)c2cn(-c3ccccc3)nc2-c2ccccc2)CC1,nt,nt,nt,?,nt,0%
N/C(Cc1cccc2ccccc12)=N\OC(=O)c1cccs1,-4%,-1%,8%,-7%,-1%,-1%
COc1cc(-c2noc(-c3ccc(N4CCOCC4)c([N+](=O)[O-])c3)n2)cc(OC)c1OC,19µM*,nt,nt,nt,nt,nt
Cc1cc(C(=O)Cn2cc([N+](=O)[O-])ccc2=O)c(C)n1CC1CCCO1 (configuration not stated),-9%,-3%,12%,?,nt,3%
O=C(CSc1nc2ccccc2c(=O)n1NC(=O)Cc1ccccc1)NCc1ccccc1,2%,2%,0%,-8%,-18%,-6%
Nc1nc(-c2ccc(Oc3ccccc3)cc2)cs1,13µM*,?,?,?,nt,?
COc1ccc2c(c1OC)C(=O)N(c1ccc(OCc3ccccc3)cc1)C2=O,0%,-4%,-4%,9%,nt,1%
COc1cccc(/C(C)=N/NC(=O)c2ccc(N(C)C)cc2)c1,19µM*,?,3.5µM*,?,?,?
c1ccc(CNc2ccnc(-c3ccc4c(c3)OCO4)n2)cc1,nt,nt,nt,nt,13µM*,nt
COCC(C)n1c(C)cc(C(=O)COC(=O)c2ccc3ncsc3c2)c1C (configuration not stated),17µM*,1%,15%,16%,-17%,?
Cc1ccc(C2NC(=O)c3c(sc4c3CCN(C)C4)N2)s1 (configuration not stated),12µM*,?,?,?,-15%,3%
COc1cc(/C=C(\C#N)c2nc3ccccc3[nH]2)ccc1OCc1cccc(C(F)(F)F)c1,0%,nt,nt,nt,4%,nt
Cc1cc(C(=O)O)ccc1N/C=C1\CCCC(C)C1=O (configuration not stated),0.95µM*,?,?,?,?,?
Cc1c(C(=O)NCc2ccccn2)oc2ccccc12,?,?,?,?,?,15µM*
Cc1cc(-c2ccccc2)nc(SCC(=O)c2cccc([N+](=O)[O-])c2)n1,0%,2%,-5%,-27%,-10%,-6%
CCC1=Nc2cc(C(=O)N3CCC(C)CC3)ccc2Sc2ccc(C)cc21,-6%,nt,nt,nt,-1%,nt
N#Cc1ccc(/C=C/C(=O)c2cccnc2)cc1,-13%,-11%,1%,?,2%,?
O=C(c1cccnc1)N1CCC(Oc2ccc(C(=O)N3CCCCO3)cc2)CC1,-2%,0%,2%,4%,nt,-4%
O=C(COc1ccccc1)N1CCN(c2ccccc2)CC1,4%,-1%,0%,4%,-27%,1%
SMILES,FLuc modulator,NPC1 promoter act,Rab9 prom act,ELG1 repair inh,SMN2 splice enh,ELG1 genotox
O=C(Nc1ccc2c(c1)OCCO2)c1ccc2ccccc2n1,2.1µM*,0%,4.5µM*,?,11µM*,?
Cc1n[nH]c(C)c1CCc1nc2c3ccccc3nc(SCC(N)=O)n2n1,-3%,-1%,4%,23µM*,-10%,-5%
Cn1cc(Br)c(C(=O)Nc2ncc(Br)s2)n1,-16%,3.5µM*,2.5µM*,?,4.5µM*,?
O=C(CNC(=O)c1ccc(Cl)c([N+](=O)[O-])c1)OC1CCCCC1=O (configuration not stated),-1%,0%,-3%,?,nt,3%
Cn1nc(C(C)(C)C)cc1C(=O)O,-4%,0%,1%,5%,-4%,-1%
Cc1ccc(-c2noc(COC(=O)c3ccco3)n2)cc1,9.5µM*,20%,4%,?,nt,12%
C=CCn1c(SCC(N)=O)nc2sc3c(c2c1=O)CCC3,1%,-2%,-2%,-14%,nt,3%
c1ccc2c(N3CCCCCC3)nc(-c3ccncc3)nc2c1,-3%,1%,2%,7.3µM*,11%,-18%
COc1ccc(-c2cnnc(N/N=C/c3ccc(O)cc3)n2)cc1,1.7µM*,0%,18%,?,27%,?
CCOc1ccc(C(C)=O)cc1COc1ccc(-c2nnco2)cc1,0%,6%,3%,7.3µM*,nt,-15%
CCCCc1ccc(NC(=S)Nc2ccc(Nc3ccc(OC)cc3)cc2)cc1,1%,0%,-4%,?,-31%,-6%
CCN(CC)S(=O)(=O)c1ccc(C(=O)Nc2ccc3c(c2)OCCO3)cc1,?,9%,5%,?,-3%,2%
CC(=O)Nc1cccc(-c2nc3ccccc3c(=O)o2)c1,-7%,0%,-3%,10%,-5%,0%
COc1cc(COc2ccc3c(C)c(CC(=O)O)c(=O)oc3c2C)cc(OC)c1OC,-12%,2%,-1%,26%,nt,4%
Cc1ccccc1-c1nc(C#N)c(N2CCC(C)CC2)o1,24µM*,5%,22%,?,nt,9%
COc1ccc2c(c1)C(c1ccc([N+](=O)[O-])cc1)=NNC(c1ccco1)=N2,13µM*,0%,-2%,?,-27%,-2%
COc1nc(Cl)cn(-c2ccc(C)cc2)c1=O,-3%,-4%,-4%,8%,-30%,3%
COC(=O)c1cc(-c2cccc(OC)c2)n[nH]1,?,4%,15%,?,?,10%
